Laboratory results taken from the supplement of paper PMC10849652.
Of roughly 7,900 targets only a part is listed; those with a hit were picked by preference. About 0.6% of all pairs of compound and target were hits.

How the values were obtained:
Assay in all cases: log2 fold change, soluble protein after heating vs DMSO (PISA); higher = thermal stabilisation; K562 cells, 10 uM, 30 min; active = over 0.2 and 3.5 SD of the protein, either way, in both replicates (recomputed)
[1] = compound: C1=CC=C(C=C1)[C@H](COC2=CC3=C(C=C2)NC(=O)N3)NC(=O)C4=CC=CN(C4=O)CC5=CC(=C(C=C5)F)F
How it was run: (§1)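 K562 cells (2×10^6 cells/mL) were treated with 10 μM compound for 30 min, and aliquots were heated for 3 min over 48°C-58°C. Pooled aliquots were extracted in PBS with 0.5% NP-40 at 4°C, and the supernatant after 21,000xg for 90 min was measured by TMTpro 16plex LC-MS/MS with channel sums equalised. Reported thermal stability, relative to control samples and from duplicates, is a log2 fold change.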

[2] = compound: CC1=C(SC2=C1C(=N[C@H](C3=NN=C(N32)C)CC(=O)N)C4=CC=C(C=C4)Cl)C
How it was run: as §1

[3] = compound: CC1=C2C(=CC=C1)N=C(N(C2=O)C3=CC=CC=C3C)CN4C=NC5=C(N=CN=C54)N
How it was run: as §1

[4] = compound: Cc1sc2c(c1C)C(c1ccc(Cl)cc1)=N[C@@H](CC(=O)OC(C)(C)C)c1nnc(C)n1-2
How it was run: as §1

[5] = compound: c1ccc([C@@H]2C[C@H]2NC2CCNCC2)cc1
How it was run: as §1

Measured: log2 fold change

PKN1 isoform 2 (UniProt Q16512)
Chain of UniProt Q16512 (Q16512 whole entry, looked up): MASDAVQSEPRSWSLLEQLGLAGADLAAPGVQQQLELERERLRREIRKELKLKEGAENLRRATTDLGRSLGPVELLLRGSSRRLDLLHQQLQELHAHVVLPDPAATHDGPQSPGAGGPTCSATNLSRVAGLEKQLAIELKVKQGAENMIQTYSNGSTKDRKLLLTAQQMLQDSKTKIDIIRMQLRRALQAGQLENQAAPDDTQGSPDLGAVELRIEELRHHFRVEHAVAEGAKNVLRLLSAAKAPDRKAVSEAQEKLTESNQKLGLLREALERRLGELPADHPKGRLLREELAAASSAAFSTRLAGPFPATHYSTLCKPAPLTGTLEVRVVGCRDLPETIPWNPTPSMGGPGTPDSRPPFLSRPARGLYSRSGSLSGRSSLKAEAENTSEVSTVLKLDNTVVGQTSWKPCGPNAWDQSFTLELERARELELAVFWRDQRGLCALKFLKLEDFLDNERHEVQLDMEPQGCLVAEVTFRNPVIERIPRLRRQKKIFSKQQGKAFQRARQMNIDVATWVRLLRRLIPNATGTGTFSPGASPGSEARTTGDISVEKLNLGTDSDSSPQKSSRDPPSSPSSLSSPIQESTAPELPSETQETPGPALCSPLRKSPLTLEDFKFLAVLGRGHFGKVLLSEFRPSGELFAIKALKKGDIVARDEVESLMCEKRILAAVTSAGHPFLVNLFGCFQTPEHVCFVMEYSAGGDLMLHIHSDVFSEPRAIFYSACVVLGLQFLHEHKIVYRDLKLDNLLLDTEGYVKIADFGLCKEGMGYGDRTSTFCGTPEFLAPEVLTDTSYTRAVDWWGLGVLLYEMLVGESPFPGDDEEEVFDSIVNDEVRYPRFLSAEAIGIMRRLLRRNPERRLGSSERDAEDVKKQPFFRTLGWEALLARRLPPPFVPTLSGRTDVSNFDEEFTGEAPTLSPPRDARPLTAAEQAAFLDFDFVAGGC
inactive: [1] -0.077 | [2] 0.079 | [3] 0.069 | [4] 0.015 | [5] 0

PRKCD (UniProt Q05655)
Chain of UniProt Q05655 (Q05655 whole entry, looked up): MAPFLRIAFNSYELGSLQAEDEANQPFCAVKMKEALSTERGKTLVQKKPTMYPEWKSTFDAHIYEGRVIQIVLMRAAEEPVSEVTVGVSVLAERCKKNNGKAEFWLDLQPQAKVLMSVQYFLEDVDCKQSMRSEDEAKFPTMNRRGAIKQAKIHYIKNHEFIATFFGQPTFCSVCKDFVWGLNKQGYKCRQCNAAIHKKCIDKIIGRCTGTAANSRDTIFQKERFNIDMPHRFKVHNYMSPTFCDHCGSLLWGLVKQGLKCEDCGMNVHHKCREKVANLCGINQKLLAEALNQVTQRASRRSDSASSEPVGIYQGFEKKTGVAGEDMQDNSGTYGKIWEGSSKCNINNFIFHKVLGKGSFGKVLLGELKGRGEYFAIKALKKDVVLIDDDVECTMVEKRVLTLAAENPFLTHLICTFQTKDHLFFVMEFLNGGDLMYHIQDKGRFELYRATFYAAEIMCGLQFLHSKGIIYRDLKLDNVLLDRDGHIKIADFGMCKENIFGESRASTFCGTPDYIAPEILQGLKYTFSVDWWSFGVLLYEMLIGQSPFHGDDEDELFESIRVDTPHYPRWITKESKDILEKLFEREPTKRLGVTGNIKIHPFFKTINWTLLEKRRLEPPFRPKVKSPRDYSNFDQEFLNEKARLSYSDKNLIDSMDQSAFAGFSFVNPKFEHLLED
inactive: [1] -0.05 | [2] 0.082 | [3] 0.071 | [4] 0.004 | [5] -0.021

PSPC1 (UniProt Q8WXF1)
Chain of UniProt Q8WXF1 (Q8WXF1 whole entry, looked up): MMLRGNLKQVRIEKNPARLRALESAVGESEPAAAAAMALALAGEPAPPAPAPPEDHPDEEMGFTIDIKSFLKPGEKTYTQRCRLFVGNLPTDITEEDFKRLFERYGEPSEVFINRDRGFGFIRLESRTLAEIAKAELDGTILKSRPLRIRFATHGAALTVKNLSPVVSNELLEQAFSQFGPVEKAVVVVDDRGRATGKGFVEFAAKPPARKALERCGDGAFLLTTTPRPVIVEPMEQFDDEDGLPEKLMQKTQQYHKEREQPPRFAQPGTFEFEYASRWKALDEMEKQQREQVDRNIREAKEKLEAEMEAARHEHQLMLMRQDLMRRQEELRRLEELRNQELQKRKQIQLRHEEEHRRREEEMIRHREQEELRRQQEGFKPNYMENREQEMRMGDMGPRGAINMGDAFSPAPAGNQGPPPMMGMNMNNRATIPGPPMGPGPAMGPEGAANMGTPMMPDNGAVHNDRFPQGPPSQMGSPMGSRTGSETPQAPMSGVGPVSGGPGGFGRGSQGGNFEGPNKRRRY
inactive: [1] -0.023 | [2] -0.029 | [3] 0.038 | [4] -0.032 | [5] 0.015

PDCD2L (UniProt Q9BRP1)
Chain of UniProt Q9BRP1 (Q9BRP1 whole entry, looked up): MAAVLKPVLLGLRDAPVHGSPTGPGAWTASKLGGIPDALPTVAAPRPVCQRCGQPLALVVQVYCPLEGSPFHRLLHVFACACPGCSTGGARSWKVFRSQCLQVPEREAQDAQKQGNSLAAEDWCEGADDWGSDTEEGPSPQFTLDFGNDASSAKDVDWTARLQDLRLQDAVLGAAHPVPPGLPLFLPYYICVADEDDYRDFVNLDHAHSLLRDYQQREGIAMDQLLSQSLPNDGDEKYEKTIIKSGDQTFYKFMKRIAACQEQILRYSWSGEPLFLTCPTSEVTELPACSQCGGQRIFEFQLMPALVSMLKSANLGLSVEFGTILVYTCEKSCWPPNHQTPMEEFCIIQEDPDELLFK
inactive: [1] -0.031 | [2] 0.055 | [3] 0.109 | [4] 0.021 | [5] 0.091

POLR2K (UniProt P53803)
inactive: [1] 0.053 | [2] 0.06 | [3] 0.046 | [4] 0.032 | [5] -0.056

PIP4P1 isoform 2 (UniProt Q86T03)
inactive: [1] -0.016 | [2] -0.106 | [3] -0.118 | [4] -0.002 | [5] 0.05

PDCD6IP (UniProt Q8WUM4)
Chain of UniProt Q8WUM4 (Q8WUM4 whole entry, looked up): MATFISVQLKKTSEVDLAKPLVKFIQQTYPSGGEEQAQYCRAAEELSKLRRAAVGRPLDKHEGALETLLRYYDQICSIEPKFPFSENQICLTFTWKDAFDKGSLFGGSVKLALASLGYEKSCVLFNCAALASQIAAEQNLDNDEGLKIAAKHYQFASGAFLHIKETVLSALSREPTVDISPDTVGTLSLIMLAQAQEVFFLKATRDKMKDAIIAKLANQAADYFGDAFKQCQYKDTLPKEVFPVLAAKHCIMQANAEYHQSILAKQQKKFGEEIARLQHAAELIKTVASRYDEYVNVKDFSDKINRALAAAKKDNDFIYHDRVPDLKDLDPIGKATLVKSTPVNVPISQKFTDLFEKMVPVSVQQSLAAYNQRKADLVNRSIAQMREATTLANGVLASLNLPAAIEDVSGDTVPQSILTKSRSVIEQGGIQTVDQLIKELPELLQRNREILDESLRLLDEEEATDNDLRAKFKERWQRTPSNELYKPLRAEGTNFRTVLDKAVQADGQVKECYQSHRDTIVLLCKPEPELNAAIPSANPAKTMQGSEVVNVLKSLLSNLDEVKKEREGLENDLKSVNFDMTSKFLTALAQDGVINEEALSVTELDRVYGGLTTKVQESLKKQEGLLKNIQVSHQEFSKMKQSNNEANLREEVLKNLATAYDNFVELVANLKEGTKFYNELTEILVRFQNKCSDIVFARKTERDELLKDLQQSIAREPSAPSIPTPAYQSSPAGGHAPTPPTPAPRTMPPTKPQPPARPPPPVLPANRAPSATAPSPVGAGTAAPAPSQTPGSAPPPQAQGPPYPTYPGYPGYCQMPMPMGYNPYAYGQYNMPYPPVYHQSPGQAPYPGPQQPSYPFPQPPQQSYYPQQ
inactive: [1] -0.131 | [2] 0.05 | [3] 0.119 | [4] -0.029 | [5] -0.04

PXK (UniProt Q7Z7A4)
Chain of UniProt Q7Z7A4 (Q7Z7A4 whole entry, looked up): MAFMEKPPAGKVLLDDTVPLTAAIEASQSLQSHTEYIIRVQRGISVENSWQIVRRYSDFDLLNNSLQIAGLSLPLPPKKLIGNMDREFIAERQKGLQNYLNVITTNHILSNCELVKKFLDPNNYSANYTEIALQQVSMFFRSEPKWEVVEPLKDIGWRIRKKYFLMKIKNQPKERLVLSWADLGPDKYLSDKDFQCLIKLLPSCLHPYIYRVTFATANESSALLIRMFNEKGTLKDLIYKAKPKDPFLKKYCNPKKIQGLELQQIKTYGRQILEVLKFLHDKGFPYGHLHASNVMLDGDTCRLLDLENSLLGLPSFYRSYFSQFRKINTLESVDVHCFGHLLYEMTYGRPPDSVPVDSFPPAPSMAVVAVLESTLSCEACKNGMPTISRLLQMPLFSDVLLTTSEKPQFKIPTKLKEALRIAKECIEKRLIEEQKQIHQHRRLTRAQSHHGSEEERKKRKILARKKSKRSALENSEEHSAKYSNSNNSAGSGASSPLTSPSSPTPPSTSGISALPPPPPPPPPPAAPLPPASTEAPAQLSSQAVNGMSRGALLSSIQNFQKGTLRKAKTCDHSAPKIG
inactive: [1] -0.015 | [2] 0.04 | [3] 0.098 | [4] 0.011 | [5] -0.045

PSMA3 (UniProt P25788)
Chain of UniProt P25788 (P25788 whole entry, looked up): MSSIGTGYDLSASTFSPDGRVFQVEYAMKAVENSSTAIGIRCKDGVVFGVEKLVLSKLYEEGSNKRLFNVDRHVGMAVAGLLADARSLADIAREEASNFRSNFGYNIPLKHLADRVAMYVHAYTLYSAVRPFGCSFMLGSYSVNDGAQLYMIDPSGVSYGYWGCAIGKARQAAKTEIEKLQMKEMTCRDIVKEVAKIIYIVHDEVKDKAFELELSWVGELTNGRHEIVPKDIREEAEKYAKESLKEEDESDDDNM
inactive: [1] 0.051 | [2] -0.062 | [3] -0.022 | [4] -0.036 | [5] -0.029

POLR2M (UniProt Q6EEV4)
Chain of UniProt Q6EEV4 (Q6EEV4 whole entry, looked up): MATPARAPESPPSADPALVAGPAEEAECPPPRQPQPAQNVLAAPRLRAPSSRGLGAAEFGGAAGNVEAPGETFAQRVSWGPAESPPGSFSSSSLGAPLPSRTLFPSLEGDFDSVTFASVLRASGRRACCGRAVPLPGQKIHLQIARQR
inactive: [1] 0.092 | [2] 0.105 | [3] -0.002 | [4] -0.128 | [5] -0.107

PHAX (UniProt Q9H814)
Chain of UniProt Q9H814 (Q9H814 whole entry, looked up): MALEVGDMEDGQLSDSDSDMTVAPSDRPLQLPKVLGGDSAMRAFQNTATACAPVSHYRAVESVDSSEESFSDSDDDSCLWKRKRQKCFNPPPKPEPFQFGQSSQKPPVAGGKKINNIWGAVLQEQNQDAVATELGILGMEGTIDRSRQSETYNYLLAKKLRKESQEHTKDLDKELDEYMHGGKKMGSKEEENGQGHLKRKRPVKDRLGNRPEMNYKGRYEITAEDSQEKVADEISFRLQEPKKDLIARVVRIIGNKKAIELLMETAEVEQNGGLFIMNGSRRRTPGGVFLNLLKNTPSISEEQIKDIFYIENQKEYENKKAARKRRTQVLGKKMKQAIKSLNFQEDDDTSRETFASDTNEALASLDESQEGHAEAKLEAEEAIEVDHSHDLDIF
inactive: [1] 0.014 | [2] -0.019 | [3] -0.015 | [4] -0.024 | [5] 0.022
